Source: PubChem BioAssay (National Center for Advancing Translational Sciences (NCATS))
Pol kappa inh-1 – inhibitors of human DNA polymerase kappa; Q9UBT6; purified Pol kappa, fluorescent DNA synthesis assay, 10 min; Potency, µM (highest dose often 107 µM), inactives show at the highest dose activity, negative = inhibition, actives largely listed as inhibitors; 400,000 tested, 0.53% active; AID 588579; further: potency means the concentration at half of the fitted maximal effect; on the % scale 0 is the no-effect control and ±100 the full control effect
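10 nM Pol kappa preincubated 15 min at room temperature with compounds, then reaction started with substrate at 50 nM final. Fluorescence read kinetically at 0 and 10 min; buffer-only wells served as negative control.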
Pol eta inh-1 – blocks human DNA polymerase eta activity. recombinant Pol eta, fluorescent DNA replication assay. Potency, µM (titrated, usually from 114 µM), inactives show top-dose activity change, negative = inhibition, usual class: inhibitors. 390,000 tested, 1.2% active. AID 588591; further: potency means the concentration at half of the fitted maximal effect; on the % scale 0 is the no-effect control and ±100 the full control effect
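Pol eta at 10 nM preincubated with compounds 15 min at room temperature; reaction started with fluorescent substrate (50 nM final) and read kinetically at 0 and 10 min.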
PI5P4K alpha inh – inhibitors of human PI5P4K alpha; P48426; PI5P4Kalpha enzyme, ADP-Glo luminescence, 60 min; stronger effect = lower value; max response, %; 330,000 tested, 1.2% active; AID 652105; active means max response of -50% or lower; inconclusive means between -30% and -50%; inactive means -30% or higher; further: value at the top dose of about 77 µM; on the % scale 0 is the no-effect control and ±100 the full control effect
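Human PI5P4Kalpha with substrate in 0.038 M HEPES pH 7.4, 0.28 mM EGTA, 0.1% CHAPS, 5% DMSO; reaction started with 5 microM ATP (final), 60 min at room temperature. ADP formed read by ADP-Glo luminescence.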
ALOX12 inh – blocks human arachidonate 12S-lipoxygenase. P18054. purified 12hLO, xylenol orange hydroperoxide absorbance. Potency, µM (series often up to 108 µM), inactives show top-dose activity change, negative = inhibition, most hits filed as inhibitors. 580,000 tested, 1.1% active. AID 1671190; further: potency means the concentration at half of the fitted maximal effect; on the % scale 0 is the no-effect control and ±100 the full control effect
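Purified human 12hLO (150 nM final) in 25 mM Hepes, 0.01% Triton X-100, pH 7.0 was preincubated 15 min at room temperature with compound. Then 40 uM arachidonic acid was added, 30 min. Hydroperoxide was read by Fe-XO absorbance ratio 573/405 nm.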
POLB inh – inhibitors of human DNA polymerase beta. P06746. Pol beta primer extension/strand displacement, fluorescence kinetic. Potency, µM (titrated, usually from 114 µM), for inactives: at the top dose activity change, negative = inhibition, usual class: inhibitors. 340,000 tested, 1.3% active; further: potency means the concentration at half of the fitted maximal effect; on the % scale 0 is the no-effect control and ±100 the full control effect
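Kinetic readout of DNA synthesis with strand displacement by Pol beta. Compound and 10 nM enzyme sit 15 min at room temperature; 50 nM substrate starts the reaction, read immediately and at 10 min.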
POLI inh – inhibitors of human DNA polymerase iota. AID 588590. 390,000 tested, 1% active. Pol iota fluorescent replication assay, 10 min. Potency, µM (highest dose often 115 µM), for the others: at the top dose activity, negative = inhibition, actives largely listed as inhibitors. Q9UNA4; further: potency means the concentration at half of the fitted maximal effect
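Pol iota at 10 nM preincubated 15 min with compounds at room temperature; reaction started with fluorescent substrate, 50 nM final. Fluorescence read kinetically at 0 and 10 min; buffer-only wells as negative control.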
TbPGK inh – validation of Trypanosoma brucei phosphoglycerate kinase inhibitors. shares compounds with Pol kappa inh-1. TbPGK coupled GAPDH assay, Kinase-Glo luminescence. Potency, µM (highest dose often 57.5 µM), for the others: at the highest dose activity change, negative = inhibition, most hits filed as inhibitors. 500 tested, 79% active. AID 686980; further: potency means the concentration at half of the fitted maximal effect; on the % scale 0 is the no-effect control and ±100 the full control effect; nearly all actives have a fitted effect of over 65% in size
POLI cherry-pick – Confirm cherry-picked inhibitors of human polymerase iota; Pol iota primer extension, TAMRA/BHQ fluorescence; Potency, µM, usual class: inhibitors; 1,500 tested, 77% active; shares compounds with Pol kappa inh-1; further: potency means the concentration at half of the fitted maximal effect
Pol kappa inh-2 – confirmation of human DNA polymerase kappa inhibitors; purified Pol-kappa, fluorescent strand-displacement substrate; shares compounds with Pol eta inh-1; Potency, µM, actives largely listed as inhibitors; 920 tested, 76% active; AID 720501; further: potency means the concentration at half of the fitted maximal effect
Pol eta inh-2 – confirmation of human DNA polymerase eta inhibitors. AID 720502. shares compounds with Pol eta inh-1. 2,600 tested, 64% active. Pol eta primer extension, TAMRA/BHQ fluorescence, 10 min. Potency, µM, hits mostly inhibitors; further: potency means the concentration at half of the fitted maximal effect
* = called active by the depositor; ? = inconclusive; · = no result shown. Sampled rows, rich in hits. Any-hit rate of the full collection: about 2.9%. Unless noted, the call rests on the fitted dose curve; in most records, active means well fitted curve in the direction sought with a large enough effect; inconclusive means small, poorly fitted or top-dose-only effect, or another doubt; inactive means no such curve, though single readings can be large; an effect the other way counts as inactive or inconclusive.

SMILES	Pol kappa inh-1	Pol eta inh-1	PI5P4K alpha inh	ALOX12 inh	POLB inh	POLI inh	POLI cherry-pick	Pol eta inh-2	others
CCOC(=O)c1c(NC(=O)c2nc3nc(C)cc(C(F)F)n3n2)sc2c1CCC(C)C2 (centres undefined)	·	·	·	-25%	·	·	·	·
CSc1ncccc1C(=O)OCc1ccc(COC(=O)c2cccnc2SC)cc1	·	·	·	·	6%	·	·	·
O=C(Oc1c(Cl)cc(Cl)c2cccnc12)c1cccs1	-7%	-8%	7	?	3%	?	·	·
COc1cc(/C=N\NC(=O)c2ccc(=O)[nH]n2)cc(OC)c1OC	50µM*	?	1	?	13µM*	16µM*	30*	48*
Cn1nc(-c2ccc(C(=O)Nc3ccc(F)cc3)cc2)c2ccccc2c1=O	-12%	?	-1	?	16µM*	?	42*	?	Pol kappa inh-2=24*
COc1cccc2c1C(=O)c1c(O)c3c(c(O)c1C2=O)C[C@@](O)(C(C)=O)C[C@@H]3O[C@H]1C[C@H](N)[C@H](O)[C@H](C)O1	5.6µM*	-12%	1	0%	28µM*	35µM*	17*	67*	Pol kappa inh-2=?
C=CCNC(=O)C(C#N)c1nc2ccccc2nc1N1CCC(C(=O)OCC)CC1 (centres undefined)	·	·	·	2%	·	·	·	·
COc1cc2c(cc1OC)C(=O)C(Br)CC2 (centres undefined)	·	20µM*	-51*	·	·	·	67*	?
CN1/C(=C\C=C2/SC(=S)N(CC(=O)O)C2=O)C(C)(C)c2ccccc21	?	45µM*	-27	-15%	40µM*	·	38*	34*	Pol kappa inh-2=34*
CCCCCOc1ccc(/C=c2\sc3nc(=O)c(-c4ccccc4)nn3c2=O)cc1OC	-19%	-3%	3	4%	-8%	7%	·	·
CS(=O)(=O)N1CCN(c2ccc([N+](=O)[O-])c(NCc3ccc(Cl)cc3)c2)CC1	?	?	2	?	?	8.9µM*	38*	85*
N/C(=N\OS(=O)(=O)c1ccccc1)c1cccnc1	-7%	-10%	0	2%	27%	-1%	·	·
CC(C)(C)N=C1NN=C(c2c[nH]c3ccccc23)CS1	·	·	·	-16%	·	·	·	·
CCOC(=O)Cc1csc(N/N=C/c2cccc([N+](=O)[O-])c2)n1	-7%	9%	5	6%	-5%	34%	·	·
Cc1ccc(C(=O)O)cc1N1C(=O)c2cccc3c([N+](=O)[O-])ccc(c23)C1=O	40µM*	10µM*	?	5µM*	18µM*	16µM*	27*	30*	Pol kappa inh-2=6.7*
O=C(O)c1cc(NC(=O)c2ccc([N+](=O)[O-])cc2)cc(NC(=O)c2ccc([N+](=O)[O-])cc2)c1	-9%	?	-4	-9%	9%	-12%	·	·
COc1ccc(N2Cc3cccc(C(=O)Nc4ccc(C(C)C)cc4)c3C2=O)cc1	?	·	·	?	11µM*	56µM*	?	?	Pol kappa inh-2=30*
CC1Cc2cc(C(=O)c3cc4cc(Br)ccc4o3)ccc2N1S(C)(=O)=O (centres undefined)	·	·	·	14%	·	·	·	·
CCCc1cc(C(=O)OCC(=O)c2ccc3c(c2)OCCO3)sc1C	·	·	·	-4%	·	·	·	·
CSc1ccc(/C=C(/C#N)C(=O)C(C)(C)C)cc1	·	·	·	-5%	·	·	·	·
